Bioassay records: PubChem BioAssay, National Center for Advancing Translational Sciences (NCATS)
KB-V1 MDR tox: KB-V1 MDR subline cytotoxicity | KB-V1 MDR cells viability, CellTiter-Glo, 72 h | Potency, µM (titrated, usually from 46.1 µM), actives largely listed as cytotoxic | 3.4% of 400,000 active | AID 1347076; also: % is scaled to controls: 0 for no effect and ±100 for the full control effect; nearly all actives have a fitted effect of over 60% in size
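KB-V1 MDR subline cells in DMEM (phenol-red free, 10% FBS) exposed to compounds in qHTS concentration series for 72 h at 37 degrees C. Viability read by CellTiter-Glo luminescence; concentration-effect curves fitted after normalization and correction.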
HT1080 IDH1KD tx: HT-1080 IDH1 knockdown cell toxicity (counter line); 2% of 360,000 active; HT-1080 IDH1 knockdown viability, ATP luminescence, 48 h; Potency, µM (doses to about 46.1 µM), inactives show at the highest dose activity, negative = toxicity, actives largely listed as cytotoxic; AID 686971;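 also: 0% = DMSO wells and -100% = cell-free medium wells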
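IDH1KD HT-1080 cells, 750/well, RPMI + 5% FBS; compound pinned after 2 h settling; 48 h, 37 °C; CellTiter-Glo luminescence; % activity normalised to DMSO and no-cell wells; curves fitted, classed by r2 and efficacy.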
TGFb SMAD3 inh: blocks TGF-b signaling; HepG2 CAGA-GFP TGF-b/SMAD3 reporter, GFP fluorescence, 18 h; TGF-beta stimulated, 500 pg/mL final; Potency, µM (top dose mostly 46.1 µM), inactives show at the top dose activity, negative = inhibition, usual class: inhibitors; 1.2% of 410,000 active; AID 588855; also: % is scaled to controls: 0 for no effect and ±100 for the full control effect; nearly all actives have a fitted effect of over 65% in size
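Per well, imaged GFP fluorescence of HEPG2 CAGA-GFP cells gives the signal; cells get compound, then TGF-beta (500 pg/mL final), 18 h at 37 degrees C; %Activity versus -TGF-beta and +DMSO controls.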
HT1080NT lethal: kills 2HG-producing HT-1080-NT fibrosarcoma cells; HT-1080-NT fibrosarcoma viability, CellTiter-Glo ATP luminescence, 48 h; Potency, µM (doses to about 46.1 µM), without a hit: top-dose activity, negative = less viability, most hits filed as cytotoxic; 1.6% of 360,000 active; AID 686970;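 also: NT is the 2HG producing partner of a matched IDH1 knockdown line; 0% = DMSO-treated cells and -100% = media-only wells without cells; nearly all actives have a fitted effect of over 55% in size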
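Fibrosarcoma NT cells, 750 per well in 5% FBS RPMI, were exposed to compound for 48 hours. Viability: CellTiter-Glo luminescence.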
HepG2 viability: HepG2 cytotoxicity, counter-screen for TGF-b inhibitors; Potency, µM (series often up to 46.1 µM), without a hit: top-dose activity change, negative = cytotoxicity, actives largely listed as cytotoxic; 0.76% of 410,000 active; AID 588856; HepG2 CAGA-GFP viability, ATP luminescence, 18 h
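CellTiter-Glo luminescence gave cytotoxicity after 18 hours at 37 degrees C. The cells were HepG2 CAGA-GFP in 1% FBS DMEM, stimulated with 500 pg/mL TGF-beta after compound addition. %Activity was normalised to no-cell wells (complete cell-killing) and DMSO (no toxicity), and curves were fitted and classified.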
KB-3-1 tox: KB-3-1 parental cell cytotoxicity | KB-3-1 viability, CellTiter-Glo ATP luminescence, 72 h | Potency, µM (titrated, usually from 46.1 µM), most hits filed as cytotoxic | 1.4% of 400,000 active | AID 1347075; also: % is scaled to controls: 0 for no effect and ±100 for the full control effect; nearly all actives have a fitted effect of over 60% in size
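Cytotoxicity measured as CellTiter-Glo luminescence after 72 h at 37 C. Compound titrations were pinned onto drug-naive KB-3-1 parental adenocarcinoma cells grown in DMEM with 10% FBS, and normalized data fitted to concentration-response curves.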
* marks the source's active call; other numbers are inactive results; i = inactive; ? = inconclusive; . = not tested or not shown; ! = not confirmed by another sample. Only some compounds are listed: those with a hit (about 6.6% of all), similar ones and a draw of the others. Calls follow the shape of the dose curve; as a rule, active = well fitted curve in the direction sought with a large enough effect; inconclusive = small, poorly fitted or top-dose-only effect, or another doubt; inactive = no such curve, though single readings can be large; an effect the other way counts as inactive or inconclusive. Potency is read from the fitted curve at half-maximal effect.

SMILES | KB-V1 MDR tox | HT1080 IDH1KD tx | TGFb SMAD3 inh | HT1080NT lethal | HepG2 viability | KB-3-1 tox
COc1cccc(OC)c1C(=O)Nc1ccc2c(c1)OCCO2 | i | -1.2% | 6.1% | 1.7% | 5.5% | i
O=C(Nc1ccc(Cl)cc1)C1Cc2c(-c3ccc(Cl)cc3)ccnc2O1 (centres undefined) | i | ? | ? | ? | -57.4% | i
CCOc1ccc(N2CC(c3nc4ccccc4n3CCOc3ccccc3)CC2=O)cc1 (centres undefined) | i | . | 15.8µM* | . | -23.8% | i
C=Nc1ccc(/C=C/c2ccnc3ccccc23)cc1 | ? | . | -10.1% | . | -68.1% | ?
CCC1CCCCN1S(=O)(=O)c1cc2c(cc1C)NC(=O)CO2 (centres undefined) | i | . | -28.7% | . | -19.6% | i
Cc1cccc(CS(=O)(=O)c2ncc(Cl)c(C(=O)NCc3ccccc3)n2)c1 | i | ? | 3.16µM* | 25.9µM* | 3.55µM*! | i
Cc1cc(S(=O)(=O)Nc2ccc(O)c(Sc3nc4ccccc4s3)c2)ccc1Cl | 18.4µM* | . | ? | . | -45.4% | ?
C=CCN(CC=C)S(=O)(=O)c1ccc(NC(=S)NC(=O)C2CC2)cc1 | i | ? | 17.8µM* | ? | -20.6% | i
O=C1/C(=C/c2ccc(N3CCCC3)cc2)NC(=S)N1C1CC1 | i | 7.94µM* | 43.1% | 6.31µM* | -25.8% | i
Cc1cc(C)n2nc(SCC3COc4ccccc4O3)nc2n1 (centres undefined) | 23.1µM* | -11.2% | -3.9% | -2.2% | -25.7% | i
Cc1ccccc1Cn1c(CN2CCC(C(=O)NCCN(C)C)CC2)cc2ccccc21 | . | . | 12.6µM* | . | 10µM* | .
CC(CNC(=O)c1ccc2nc(Cc3ccccc3)oc2c1)c1ccccc1 (centres undefined) | i | . | -14.6% | . | -30.2% | ?
O=C(NCCc1ccco1)C(=O)NCC1OCCCN1S(=O)(=O)c1ccccc1 (centres undefined) | i | -15.3% | 4.7% | -5.4% | -0.8% | i
CC(C)c1ccc2c(c1)NC(c1ccc(F)cc1)=NC(c1cccs1)=N2 | ? | . | ? | . | -35.1% | i
COCCNC(=S)N(CCc1c(C)[nH]c2ccc(Cl)cc12)Cc1cccs1 | ? | ? | ? | 20.6µM* | -49.7% | ?
COCCn1c(SCC(=O)N2CC(=O)Nc3ccccc32)nc2ccccc2c1=O | i | 4.4% | 6.0% | 0.7% | 11.4% | i
Cc1ccccc1Cc1c(C)nc2nc(SCC(=O)NC(C)c3ccccc3)nn2c1C (centres undefined) | i | . | -28.3% | . | -3.6% | i
C/C(=N\NC(=O)c1cccc(Br)c1)c1ccccn1 | 1.46µM* | ? | ? | ? | -35.4% | ?
O=C(NCC1CCCO1)c1cccc(S(=O)(=O)N(Cc2ccccc2)c2ccccc2)c1 (centres undefined) | 8.2µM* | -7.7% | 16.7% | -3.4% | 3.3% | i
COc1ccc(-n2c(-c3ccc(Br)cc3)c[n+]3c2SC(C)C3)cc1 (centres undefined) | i | ? | -18.4% | ? | -5.2% | 5.8µM*
O=C(Nc1ccccc1-c1ccccc1)c1ccc(Cl)c([N+](=O)[O-])c1 | i | ? | -21.2% | ? | -7.3% | 16.4µM*
CCOc1ccccc1NC(=O)N1CCC2(CC1)Oc1ccccc1C(=O)N2Cc1ccccc1F | . | . | . | . | 1.5% | .
COc1ccc(C(=O)N/N=C(\C)c2ccccn2)cc1OC | 2.31µM* | 10.3µM* | ? | -26.7% | -47.9% | ?
O=C(CC(=O)NCc1ccc(Cl)cc1)NCc1ccc(Cl)cc1 | i | -10.0% | 6.9% | ? | 4.9% | i
